Measurements as given in paper PMC4336329 (PLoS ONE, 2015).
The whole screen tested about 310,000 compounds, of which about 2,200 (0.71%) showed an effect of 50% or more. The effect is printed as a negative number. Only a selection was taken, and strong results are over-represented in it overall.

target: human ether-à-go-go-related gene (hERG) potassium channel (human, UniProt Q12809); experiment: primary screen, population patch clamp on CHO cells stably expressing hERG; higher = less effect of the substance
Sequence (Q12809 whole entry, looked up): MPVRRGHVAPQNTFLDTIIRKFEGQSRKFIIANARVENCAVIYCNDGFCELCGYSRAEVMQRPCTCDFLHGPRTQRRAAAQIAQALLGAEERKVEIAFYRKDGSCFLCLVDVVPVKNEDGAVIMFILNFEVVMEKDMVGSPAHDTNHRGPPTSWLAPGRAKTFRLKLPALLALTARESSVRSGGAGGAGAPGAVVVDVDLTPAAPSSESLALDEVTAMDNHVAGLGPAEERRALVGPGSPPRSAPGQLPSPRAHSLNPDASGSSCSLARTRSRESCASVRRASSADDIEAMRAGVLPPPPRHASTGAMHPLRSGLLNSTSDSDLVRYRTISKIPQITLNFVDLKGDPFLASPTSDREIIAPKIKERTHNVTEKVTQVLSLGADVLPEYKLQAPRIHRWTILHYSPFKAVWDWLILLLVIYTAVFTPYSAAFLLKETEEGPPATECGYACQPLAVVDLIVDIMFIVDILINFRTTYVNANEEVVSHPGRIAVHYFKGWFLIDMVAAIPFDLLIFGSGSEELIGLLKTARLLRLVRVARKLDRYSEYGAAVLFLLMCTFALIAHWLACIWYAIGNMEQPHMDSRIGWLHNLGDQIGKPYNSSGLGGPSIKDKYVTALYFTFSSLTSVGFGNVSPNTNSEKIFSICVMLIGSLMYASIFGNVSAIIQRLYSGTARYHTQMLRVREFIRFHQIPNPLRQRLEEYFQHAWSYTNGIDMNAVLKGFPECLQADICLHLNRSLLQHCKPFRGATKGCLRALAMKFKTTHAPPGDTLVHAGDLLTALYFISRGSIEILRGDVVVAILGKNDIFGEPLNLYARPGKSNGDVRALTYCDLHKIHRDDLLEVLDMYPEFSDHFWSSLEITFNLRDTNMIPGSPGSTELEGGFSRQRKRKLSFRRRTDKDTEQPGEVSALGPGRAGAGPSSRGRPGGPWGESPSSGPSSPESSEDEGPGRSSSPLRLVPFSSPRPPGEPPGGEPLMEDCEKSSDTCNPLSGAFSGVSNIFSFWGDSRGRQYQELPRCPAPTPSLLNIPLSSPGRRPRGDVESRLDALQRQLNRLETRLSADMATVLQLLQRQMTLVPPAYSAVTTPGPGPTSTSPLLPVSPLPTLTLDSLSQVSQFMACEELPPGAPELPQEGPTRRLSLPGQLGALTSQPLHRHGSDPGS

SMILES | hERG current change (%, negative = inhibition) at 1uM [%]
Nc1c(Cl)cc(C(=O)c2c3ccc(C(F)(F)F)cc3[n+]([O-])n2CCC[NH3+])cc1Cl.[Cl-] | -37.3
COc1ccccc1-c1nnc(SCC(=O)NC2CCS(=O)(=O)C2)n1CCc1ccccc1 (centres unmarked) | 11.2
COc1cccc(CN(C)CC(O)COC(c2ccccc2)c2ccccc2C)c1 (centres unmarked) | -8.56
Cc1ccc(NC(=O)/C(=C\c2cccc([N+](=O)[O-])c2)NC(=O)c2cccs2)cc1 | 4.59
CCOc1ccccc1C(=O)NC(C)c1ccc(-n2ccnc2)cc1 (centres unmarked) | -34.8
CCOc1ccccc1NC(=O)C(=O)NCCC1=CCCCC1 | 9.84
CCN(CC(=O)NCc1cccs1)C(=O)/C=C/c1cccc(Br)c1 | -42.3
O=C(CN1CCN(C(C(=O)Nc2ccc(Cl)cc2C(F)(F)F)c2ccccc2)CC1)NC1CC1 (centres unmarked) | -50.1
CCOC(=O)c1sc(NC(=O)c2ccc(OC)cc2)nc1C | 15.9
O=C(NCCCN1CCc2ccccc2C1)Nc1ccc(Cl)cc1 | -44.5
CN(C)C1=NC[C@H](Cc2ccccc2)N1CCCC1CCCCC1 | -29.5
CN1CCN(Cc2ccccc2Sc2ccccc2)CC1.O=C(O)/C=C\C(=O)O | -68.1
CCn1cc(CN2CCC(n3nccc3NC(=O)c3ccccc3OC)CC2)cn1 | -53.5
CN(C)CCCN(C(=O)c1ccco1)c1nc2c(F)cc(F)cc2s1.Cl | -60.2
COc1cc2c(cc1OC)CN(S(C)(=O)=O)CC2 | 16.5
CCOc1ccc(CN2CCN(Cc3[nH]c4ccc(OC)cc4c3C)CC2CCO)cc1 (centres unmarked) | -76.9
CCN(CC)CCC(c1ccc(OC)cc1)c1c(O)cc(OC)cc1OC (centres unmarked) | -25.8
O=C(c1nn(Cc2ccccc2)c(=O)c2ccccc12)N1CCN(C/C=C/c2ccccc2)CC1 | -38.3
COCC(=O)N1CCC(n2nccc2NC(=O)c2ccccc2OC)CC1 | 14.1
Cc1onc(-c2c(Cl)cccc2Cl)c1C(=O)O/N=C(\C#N)c1ccccc1 | 7.14
CCOc1ccc(NC(=O)CNC(=O)c2ccc(OC)c(OC)c2)cc1 | 5.55
CCCCCCSc1nnc(N)s1 | 7.6
O=C(CSc1ccccc1)N1CCCC(N2CCN(c3ccc(F)cc3)CC2)C1 (centres unmarked) | -56

SMILES | hERG current change (%, negative = inhibition) at 1uM [%]
CC1CN(c2nn3c(=O)c4ccccc4nc3c3ccccc23)CC(C)O1 (centres unmarked) | -0.465
CCOC(=O)C1CCN(CC(O)COCc2ccc(Cl)cc2)CC1.Cl (centres unmarked) | -58.6
CCN(CC)CCCNC(=O)c1cn(CC)c2ccc(S(=O)(=O)N(C)C3CCCCC3)cc2c1=O | -5.96
Cn1nccc1C(=O)N1CCN(c2ncccn2)CC1 | 9.95
CCCC(c1nnnn1C(C)(C)CC)N1CCN(C2CCCC2)CC1.Cl (centres unmarked) | -17.8
COc1ccc(Cn2nnnc2C(c2ccc3ncccc3c2)N2CCN(C3CCCCC3)CC2)cc1 (centres unmarked) | -79.3
Cc1cc2c(=O)n(Cc3ccco3)c(SCC(=O)N3CCCc4ccccc43)nc2s1 | 0.209
Cc1cc(N2CCN(S(=O)(=O)c3ccccc3)CC2)c2ccccc2n1 | -78.6
O=C(NCCN1CCN(C(=O)c2ccc([N+](=O)[O-])cc2)CC1)C(=O)NCc1ccccc1 | -85.9
O=C(COC(=O)Cc1c(F)cccc1Cl)NCCC1=CCCCC1 | 7.46
CCCCCOc1ccc(CSC2=NCCN2)cc1[N+](=O)[O-] | -60
O=C(NCc1ccccc1)c1cccc(S(=O)(=O)NCc2ccccc2)c1 | 6.18
CC(=O)N(C(C)=O)S(=O)(=O)c1ccc(N=NN2CCCCC2)cc1 | 11.6
CCOC(=O)C(C(=O)OCC)C(Nc1cccc(Br)c1)c1ccccc1 (centres unmarked) | 14.1
CCN(CC(=O)NCc1ccc(F)cc1)Cc1nc2ccccc2c(=O)[nH]1 | -8.93
CCC(=O)c1ccc(OCC(O)Cn2nc(C)cc2C)cc1 (centres unmarked) | 7.89
C=CCN=C1SC(C)C(=O)N1S(=O)(=O)c1ccccc1 (centres unmarked) | 4.31
CCc1ccc(C(=O)OCC(=O)Nc2cccc(S(=O)(=O)NC3=NCCCCC3)c2)cc1 | 7.29
CC1CCN(CC(C)OC(=O)c2ccc3c(c2)OCCO3)CC1.Cl (centres unmarked) | 3.75
CCCC(=O)N1CCCC(C(=O)c2cccc(OC(C)C)c2)C1 (centres unmarked) | 9.81
Cc1cc2nnc(SCc3ccccc3)n2c(N)n1 | -5.86
Cc1cc(=O)nc2c3ccccc3n(CC(=O)NCCCN3CCCC3=O)n12 | 10.4
CCOC(=O)N1CCN(C(=O)c2oc3ccc(S(=O)(=O)N4CC(C)CC(C)C4)cc3c2C)CC1 (centres unmarked) | 0.354

SMILES | hERG current change (%, negative = inhibition) at 1uM [%]
O=C(CSc1nnnn1-c1ccccc1)NCC1(N2CCCCC2)CCCCC1 | -23.9
O=C(Cn1cccc1C(=O)c1ccccc1)NCCCN1CCc2ccccc2C1 | -41.7
O=C(Nc1cc(Cl)cc(Cl)c1)c1cnn2cccnc12 | 16.2
O=C(CCNS(=O)(=O)c1cccs1)N1CCN(c2cccc(C(F)(F)F)c2)CC1 | -2.16
COCc1ccc(C(=O)N(C)CC2CCCN(CCc3ccc(OC)cc3)C2)o1 (centres unmarked) | -38.5
N#Cc1c(NC(=S)NC(=O)C2CCCC2)sc2c1CCCCC2 | 10.1
O=C(CN(C(=O)c1csnn1)c1ccccc1C(F)(F)F)NC1CCCCC1 | 14.5
COc1ccc(C(=O)NCCc2cccc(Cl)c2)cc1OC1CCN(C(C)=O)CC1 | -6.31
Cc1ccc(N/C(N)=N/c2nc(C)cc(N3CCCCC3)n2)c(C)c1 | -79
O=C(c1cc(-c2ccccc2)nc2ccccc12)N1CCN(c2ccccn2)CC1 | 1.88
CC(=O)c1ccc(S(=O)(=O)N2CCCC(N(C)CCc3ccccn3)C2)cc1 (centres unmarked) | -44.4
CCOc1ccccc1CN1C(=O)NC(C)(c2ccccc2)C1=O (centres unmarked) | -0.418
CCOC(=O)Cn1c2c(c(=N)c3c1CCC3)CCC2.Cl | 10.2
Cc1ccc(N2CCN(CCCCN3C(=O)C4CCCN4C3=O)CC2)cc1.Cl (centres unmarked) | -3.91
CN(C)CCCn1cnc2c(c1=N)C(c1ccccc1)c1ccc3ccccc3c1O2 (centres unmarked) | -61.9
c1ccc(CN2CCC(Nc3nc(-c4cccnc4)nc4ccccc34)CC2)cc1 | -74.6
CC[C@]12CCCN3CCc4c(n(c5ccccc45)C(=O)C1)C32 (some centres unmarked) | -50.5
Cc1ccccc1NC(=O)CCCN1C(=O)C2CC=CCC2C1=O (centres unmarked) | 14.5
CC[n+]1c(/C=C/Nc2ccccc2)sc2ccccc21.[I-] | -62.8
CCOc1ccc(CN2CCN(Cc3ccsc3)C(CCO)C2)cc1CO (centres unmarked) | -17.3
CCN1CCN(C(=O)/C=C/c2ccc(OC)c(OC)c2)CC1 | 14.8
CC(NC(=O)c1ccc2c(c1)OCCO2)c1ccc(S(N)(=O)=O)cc1 (centres unmarked) | -3.42
Cn1c(CCN2CCCCC2)nc2cc([N+](=O)[O-])ccc21 | -54.8

SMILES | hERG current change (%, negative = inhibition) at 1uM [%]
CS(=O)(=O)N1CCN(C2CCN(Cc3ccccc3)CC2)CC1 | 7.88
C=CCNc1cccc(Br)c1 | 12.5
COC(=O)c1sccc1-n1cccc1C(=O)C(=O)N1CCCC1 | 6.84
CCCCN(C)CCCNC(=O)c1cc(-c2cccnc2)nc2ccccc12 | -20.2
CCc1cc2c(=O)c(-c3nc4ccccc4n3C)c(CCCC(=O)O)oc2cc1OC(=O)C(C)(C)C | 14.8
CCOCCCn1c(=N)c(S(=O)(=O)c2ccccc2)cc2c(=O)n3cc(C)ccc3nc21 | 11.3
COC(=O)C1=C(CSCc2ccco2)NC(=O)NC1c1cc(C)ccc1C (centres unmarked) | -8.26
CN(Cc1ccc(F)cc1)C(=O)c1ccc(NC(=O)CC2SC(N3CCCC3)=NC2=O)cc1 (centres unmarked) | 8.82
Cc1c(CC(=O)N[C@@H](C)C(=O)O)c(=O)oc2cc3occ(-c4ccccc4)c3cc12 | 18.2
Cc1c(Cl)c(C(=O)Nc2nc3ccccc3n2CCN2CCCCC2)nn1C | -61.5
Cc1cccn2c(=O)c3cc(C(=O)NCC4CCCO4)c(=N)n(CC4CCCO4)c3nc12 (centres unmarked) | -84.8
Cc1cccc(Nc2cc(C)nc3ccccc23)c1.Cl | -33.5
Cn1cc(CN2CCC(C(=O)Nc3cccc(-c4cccc(F)c4)c3)CC2)cn1 | -37.9
CCC(=O)Nc1ccc(N2CCOCC2)c(S(=O)(=O)Nc2ccc(Cl)cc2)c1 | 11.9
Cc1ccc(CN2C3CCCC2CC(NC(=O)c2ccc(F)cc2)C3)cc1 (centres unmarked) | -77
Cc1ccc2c(c1)N(C(=O)CCC(=O)NCCCN1CCN(C)CC1)CC(C)O2 (centres unmarked) | 8.82
Cc1cc(-c2ccc(C)c(S(=O)(=O)Nc3cc(C)on3)c2)on1 | 1.77
O=C(Cn1cc2c(n1)CCCCC2)N1CCCCC1 | 9.12
O=C(CSc1nnc(COc2ccccc2)o1)NC1CC2CCC1C2 (centres unmarked) | 14.8
Br.Nc1nc(-c2ccc(Br)cc2)cs1 | -2.25
COC(=O)c1cc(OC)c(OC)cc1NC(=O)C(C)c1ccc([N+](=O)[O-])cc1 (centres unmarked) | 8.84
COc1ccccc1COCC(O)CNCC1(N2CCCCC2)CCCCC1.O=C(O)C(=O)O (centres unmarked) | 0.206
COCCNC(=S)N1CCN(c2ccc(Cl)cc2)CC1 | 1.27
